Molecules are shown by their SMILES.

Our source for the residual activity values is ChEMBL document CHEMBL2218924, “A broad activity screen in support of a chemogenomic map for kinase signalling research and drug discovery” (Biochem J, 2013).

Test [1] concerns the target T1, CDK3/cyclin E (Homo sapiens) (UniProt P24864+O96020+Q00526). As to conditions: at 1 µM.
For test [2], the target named is T1, CDK3/cyclin E (Homo sapiens). The settings on record: at 10 µM.
For test [3], the target named is T2, Cyclin-dependent kinase 5/CDK5 activator 1 (Homo sapiens) (UniProt Q00535+Q15078). The settings on record: at 1 µM.
Target sequence in this assay (Q00535 whole entry): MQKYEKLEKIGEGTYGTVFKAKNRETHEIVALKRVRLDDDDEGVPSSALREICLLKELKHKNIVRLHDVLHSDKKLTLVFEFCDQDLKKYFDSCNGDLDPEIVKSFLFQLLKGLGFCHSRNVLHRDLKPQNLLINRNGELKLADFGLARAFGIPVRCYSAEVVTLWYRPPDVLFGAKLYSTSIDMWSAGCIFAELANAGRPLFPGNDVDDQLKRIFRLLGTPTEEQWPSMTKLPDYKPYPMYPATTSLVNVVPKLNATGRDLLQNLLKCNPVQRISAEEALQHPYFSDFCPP
Target sequence in this assay (Q15078 99-307 partner limits assumed): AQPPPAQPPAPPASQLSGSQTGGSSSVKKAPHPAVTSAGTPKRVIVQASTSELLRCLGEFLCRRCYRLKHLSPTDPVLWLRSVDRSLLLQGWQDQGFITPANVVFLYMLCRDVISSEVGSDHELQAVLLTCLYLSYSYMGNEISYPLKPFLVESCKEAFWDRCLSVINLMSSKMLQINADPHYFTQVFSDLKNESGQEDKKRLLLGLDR
The target in test [4] is T2, Cyclin-dependent kinase 5/CDK5 activator 1 (Homo sapiens). As to conditions: at 10 µM.
Test [5] has the same target. As to conditions: at 1 µM. This is another data set of the same source.
Target sequence in this assay (Q00535 whole entry): as the sequence (Q00535 whole entry) above
Target sequence in this assay (Q15078 99-307 partner limits assumed): as the sequence (Q15078 99-307 partner limits assumed) above
Test [6] has the same target. The settings on record: at 10 µM. This is another data set of the same source.
The target of test [7] is T3, CDK6/cyclin D3 (Homo sapiens) (UniProt P30281+Q00534). As to conditions: at 1 µM.
Test [8] has as its target T3, CDK6/cyclin D3 (Homo sapiens). The settings on record: at 10 µM.
Test [9] addresses T4, Cyclin-dependent kinase 7/ cyclin H (Homo sapiens) (UniProt P51946+P50613). As to conditions: at 1 µM.
The target in test [10] is T4, Cyclin-dependent kinase 7/ cyclin H (Homo sapiens). As to conditions: at 10 µM.
Test [11] addresses T5, CDK9/cyclin T1 (Homo sapiens) (UniProt O60563+P50750). The settings on record: at 1 µM.
The target of test [12] is T5, CDK9/cyclin T1 (Homo sapiens). As to conditions: at 10 µM.
For test [13], the target named is T6, Serine/threonine-protein kinase Chk1 (Homo sapiens) (UniProt O14757).
T6 sequence (whole entry): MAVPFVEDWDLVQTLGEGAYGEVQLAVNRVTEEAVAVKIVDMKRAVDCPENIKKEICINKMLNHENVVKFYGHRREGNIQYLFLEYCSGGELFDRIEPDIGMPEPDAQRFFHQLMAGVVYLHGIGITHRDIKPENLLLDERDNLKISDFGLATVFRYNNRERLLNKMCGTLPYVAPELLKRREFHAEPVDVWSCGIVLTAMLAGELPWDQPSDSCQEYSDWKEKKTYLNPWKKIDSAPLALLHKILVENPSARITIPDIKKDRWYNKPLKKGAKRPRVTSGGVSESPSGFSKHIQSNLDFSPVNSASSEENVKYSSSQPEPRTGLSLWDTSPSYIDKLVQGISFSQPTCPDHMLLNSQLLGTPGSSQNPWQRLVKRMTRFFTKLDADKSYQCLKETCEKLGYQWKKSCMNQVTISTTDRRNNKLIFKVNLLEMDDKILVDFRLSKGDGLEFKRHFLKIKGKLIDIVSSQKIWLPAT
As to conditions: at 1 µM.

Test [14] addresses T6, Serine/threonine-protein kinase Chk1 (Homo sapiens). The settings on record: at 10 µM.
Test [15] concerns the target Serine/threonine-protein kinase Chk2 (Homo sapiens) (UniProt O96017). The settings on record: at 1 µM.
Test [16] shares this target. As to conditions: at 10 µM.
Test [17] addresses Casein kinase I isoform gamma-1 (Homo sapiens) (UniProt Q9HCP0). As to conditions: at 1 µM.
For test [18] the target is unchanged. As to conditions: at 10 µM.
Test [19] addresses Casein kinase I isoform delta (Homo sapiens) (UniProt P48730). As to conditions: at 1 µM.
Test [20] shares this target. As to conditions: at 10 µM.

T1 sequence (O96020 whole entry, looked up): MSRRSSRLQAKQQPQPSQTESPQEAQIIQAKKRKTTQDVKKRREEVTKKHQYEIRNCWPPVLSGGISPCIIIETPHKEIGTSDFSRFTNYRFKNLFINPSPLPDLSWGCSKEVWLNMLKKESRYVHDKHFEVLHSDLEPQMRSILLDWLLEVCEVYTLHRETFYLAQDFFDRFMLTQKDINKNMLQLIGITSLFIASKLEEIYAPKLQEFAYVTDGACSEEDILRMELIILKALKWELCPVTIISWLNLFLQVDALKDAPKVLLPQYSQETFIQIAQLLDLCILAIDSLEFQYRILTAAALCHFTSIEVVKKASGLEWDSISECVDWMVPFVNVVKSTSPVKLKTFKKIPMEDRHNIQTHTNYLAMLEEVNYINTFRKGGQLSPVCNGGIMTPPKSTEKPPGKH
T1 sequence (P24864 whole entry, looked up): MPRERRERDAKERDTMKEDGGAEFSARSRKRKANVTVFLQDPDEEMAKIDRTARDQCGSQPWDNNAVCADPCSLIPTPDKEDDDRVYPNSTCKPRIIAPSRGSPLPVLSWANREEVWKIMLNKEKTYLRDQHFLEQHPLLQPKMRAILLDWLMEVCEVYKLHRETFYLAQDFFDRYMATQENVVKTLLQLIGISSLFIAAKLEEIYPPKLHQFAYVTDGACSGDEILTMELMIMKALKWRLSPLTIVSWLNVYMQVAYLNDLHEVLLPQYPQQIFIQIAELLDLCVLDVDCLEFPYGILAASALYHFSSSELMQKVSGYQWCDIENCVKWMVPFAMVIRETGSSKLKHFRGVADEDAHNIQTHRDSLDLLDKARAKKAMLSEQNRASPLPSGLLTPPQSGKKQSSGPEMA
T1 sequence (Q00526 whole entry, looked up): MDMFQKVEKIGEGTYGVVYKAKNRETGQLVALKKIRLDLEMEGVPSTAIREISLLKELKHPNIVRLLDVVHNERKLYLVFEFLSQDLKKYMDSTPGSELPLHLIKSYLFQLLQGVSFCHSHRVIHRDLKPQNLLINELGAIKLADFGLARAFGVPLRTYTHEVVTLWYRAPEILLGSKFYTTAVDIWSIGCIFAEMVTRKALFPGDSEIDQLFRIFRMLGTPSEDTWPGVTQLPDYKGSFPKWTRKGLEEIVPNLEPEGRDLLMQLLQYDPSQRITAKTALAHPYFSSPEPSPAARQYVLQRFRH
Chain of Casein kinase I isoform gamma-1 (Homo sapiens) (Q9HCP0 whole entry, looked up, canonical isoform): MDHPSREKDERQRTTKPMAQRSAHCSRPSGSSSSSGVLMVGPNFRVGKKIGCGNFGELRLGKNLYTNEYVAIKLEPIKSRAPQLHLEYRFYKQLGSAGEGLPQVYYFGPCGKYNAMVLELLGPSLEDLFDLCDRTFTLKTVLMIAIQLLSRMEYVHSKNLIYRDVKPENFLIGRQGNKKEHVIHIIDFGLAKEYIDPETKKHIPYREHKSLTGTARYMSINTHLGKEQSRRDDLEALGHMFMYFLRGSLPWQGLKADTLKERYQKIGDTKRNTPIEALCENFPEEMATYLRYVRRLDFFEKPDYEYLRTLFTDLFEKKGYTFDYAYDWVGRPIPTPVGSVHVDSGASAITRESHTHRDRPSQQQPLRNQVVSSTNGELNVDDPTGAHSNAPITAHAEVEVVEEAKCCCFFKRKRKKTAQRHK
Chain of Casein kinase I isoform delta (Homo sapiens) (P48730 whole entry, looked up, canonical isoform): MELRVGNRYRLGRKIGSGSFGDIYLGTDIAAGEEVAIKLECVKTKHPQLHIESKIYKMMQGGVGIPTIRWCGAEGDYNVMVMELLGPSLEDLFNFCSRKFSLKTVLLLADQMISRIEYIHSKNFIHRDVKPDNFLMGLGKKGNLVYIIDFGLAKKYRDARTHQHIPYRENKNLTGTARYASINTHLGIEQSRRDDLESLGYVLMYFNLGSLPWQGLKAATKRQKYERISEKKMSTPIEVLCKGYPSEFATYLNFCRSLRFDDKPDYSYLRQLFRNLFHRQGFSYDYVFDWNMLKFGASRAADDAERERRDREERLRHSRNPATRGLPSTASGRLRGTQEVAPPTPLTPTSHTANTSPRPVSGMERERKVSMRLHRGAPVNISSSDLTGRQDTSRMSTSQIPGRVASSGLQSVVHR
Chain of Serine/threonine-protein kinase Chk2 (Homo sapiens) (O96017 whole entry): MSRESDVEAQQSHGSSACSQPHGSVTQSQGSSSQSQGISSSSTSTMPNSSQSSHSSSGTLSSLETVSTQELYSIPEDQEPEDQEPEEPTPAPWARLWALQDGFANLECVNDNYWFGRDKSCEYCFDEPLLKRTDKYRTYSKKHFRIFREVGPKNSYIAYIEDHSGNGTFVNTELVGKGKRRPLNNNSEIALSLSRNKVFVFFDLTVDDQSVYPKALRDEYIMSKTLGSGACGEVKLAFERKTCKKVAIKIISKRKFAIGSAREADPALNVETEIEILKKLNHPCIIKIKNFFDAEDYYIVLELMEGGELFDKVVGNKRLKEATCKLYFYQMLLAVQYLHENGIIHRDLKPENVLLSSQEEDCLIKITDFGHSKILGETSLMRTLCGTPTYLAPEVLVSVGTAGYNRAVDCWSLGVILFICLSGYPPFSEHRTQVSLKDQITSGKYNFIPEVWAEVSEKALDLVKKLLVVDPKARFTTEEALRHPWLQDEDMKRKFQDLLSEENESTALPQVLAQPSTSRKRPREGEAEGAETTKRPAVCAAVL

As for `CC(C)n1cnc2/c(=N/c3cccc(Cl)c3)nc(NCCO)[nH]c21`, the residual activity turned out to be 44% in [1]; 8% in test [2]; 3% in test [3]; 0% in [4]; 8% in [5]; 1% in test [6]. Moreover, the residual activity in test [7] was 92%; in test [8], 58%; in [9] it was 45%; in test [10], 7%; in test [11], 63%; in test [12], 24%. Besides, the residual activity in test [13] is 38%; in [14], 25%; in [15] it was 64%; in test [16], 21%; in test [17] it was 8%; in test [18], 0%. Moreover, the values for the residual activity in test [19] and in test [20] were 37% and 7%, respectively.
As to `Cc1nc2cc3nc(-c4cccs4)cnc3cc2n1C`, the residual activity in [1] is 109%; in test [2], 99%; in test [3], 91%; in test [4], 109%; in [5] it was 106%; in test [6] it was 99%. The residual activity in test [7] was 107%; in test [8] it was 93%; in test [9] it was 82%; in test [10] it was 102%; in test [11], 109%; in test [12], 102%. The residual activity was found to be 101% in [13]; 108% in test [14]; 86% in [15]; 101% in [16]; 89% in test [18]; 95% in test [19]. Moreover, in test [20], the residual activity stood at 67%.
On to `N#Cc1cnc2cnc(NCc3cccnc3)cc2c1Nc1ccc(F)c(Cl)c1`, for which the residual activity in [1] stood at 21%; in [2], 11%; in [5], 22%; in test [6], 11%; in [7], 123%; in test [8], 97%. Also, the residual activity in test [9] turned out to be 71%; in test [10], 46%; in [11] it was 93%; in test [12] it was 100%; in test [13], 3%; in test [14], 1%. Besides, the residual activity in [15] is 49%; in [16] it was 36%; in test [18] it was 93%; in [19], 79%; in test [20] it was 62%.
For `Cc1cccc(-c2[nH]c(C(C)(C)C)nc2-c2ccc3c(c2)OCO3)n1`, the residual activity in [1] was 90%; in test [2], 89%; in test [3], 83%; in test [4], 88%; in test [5] it was 92%; in [6], 97%. Besides, the residual activity in test [7] worked out at 104%; in test [8], 106%; in test [9] it was 100%; in test [10] it was 95%; in test [12], 98%; in test [13], 88%. For the same compound, the residual activity in test [14] was 92%; in test [15], 91%; in test [16] it was 97%; in test [17], 101%; in [18], 100%; in test [19], 69%. Moreover, the residual activity in test [20] was 33%.
As for `CN(C)c1ccc(/C=C2\C(=O)Nc3ccccc32)cc1`, the residual activity in [2] came to 89%; in [3] it was 106%; in [4], 87%; in test [5], 102%; in test [6] it was 96%; in test [7], 102%. The residual activity amounted to 50% in [8]; 88% in test [9]; 80% in [10]; 107% in [11]; 93% in [12]; 90% in test [13]. Also, the residual activity in test [14] stood at 72%; in [15], 73%; in [16], 36%; in test [17], 91%; in test [18] it was 74%; in test [19] it was 56%. For the same compound, the residual activity in [20] came to 21%.
For `Cc1cncc2cccc(S(=O)(=O)N3CCCN(C(=O)CN)C[C@H]3C)c12`, the residual activity was 92% in test [1]; 73% in [2]; 89% in test [3]; 80% in test [4]; 80% in test [5]; 92% in test [6]. Besides, the residual activity in [7] was found to be 93%; in [8] it was 84%; in [9], 78%; in test [10], 89%; in [11], 92%; in [12], 71%. The residual activity is 88% in test [13]; 93% in [14]; 80% in [15]; 83% in test [16]; 83% in [19].
Regarding `N#CC(C#N)=C(N)/C(C#N)=C/c1ccc(O)cc1`, the residual activity is 94% in test [1]; 89% in test [2]; 83% in test [4]; 117% in test [6]; 98% in test [7]; 87% in [8]. Also, the residual activity in test [9] came to 96%; in test [10] it was 90%; in [12], 86%; in [13], 90%; in [14] it was 96%; in test [15], 88%. The residual activity in [16] came to 85%; in test [17] it was 83%; in test [18], 99%; in [19], 82%; in [20], 54%.
For `Oc1c2ccccc2c2c3c(cccc13)N=N2`, the residual activity in test [1] turned out to be 26%; in test [2] it was 14%; in [7] it was 76%; in test [8], 31%; in [9], 75%; in [10], 24%. Also, the residual activity stood at 96% in [11]; 55% in [12]; 72% in [13]; 32% in [14]; 29% in test [15]; 2% in test [16]. Moreover, the residual activity in test [17] is 99%; in [18], 48%; in [19], 5%; in test [20], 1%.
